Data from PubChem BioAssay (NCI).
This is part of a sample that, as a whole, favours compounds with a hit. Of some 83,000 tested, about 20% had one in any assay.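 Percent growth is the endpoint: 0 to 100 indicates growth inhibition (40 means 60% inhibition), 0 means no net growth, and negative values indicate cell death.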 Calls of active or inactive are those of the source. Rule for the calls: active = growth percent below 10; inactive = the rest.

Columns and labels:
Test in all cases: NCI-60 one-dose screen, 48 h (100 = growth as untreated, 0 = no growth, -100 = all killed)
Conditions in all cases: 10 µM unless noted
[1] = test system: HCT-15 colon
[2] = test system: HT29 colon
[3] = test system: SNB-75 CNS
[4] = test system: SNB-19 CNS
[5] = test system: U251 CNS
[6] = test system: PC-3 prostate
[7] = test system: SK-MEL-5 melanoma
[8] = test system: UACC-62 melanoma
[9] = test system: LOX IMVI melanoma
[10] = test system: SK-MEL-28 melanoma
[11] = test system: SK-MEL-2 melanoma
[12] = test system: EKVX NSCLC
[13] = test system: SN12C renal
[14] = test system: UO-31 renal
[15] = test system: TK-10 renal
[16] = test system: ACHN renal
[17] = test system: CAKI-1 renal
[18] = test system: A498 renal
[19] = test system: CCRF-CEM leukemia
[20] = test system: MOLT-4 leukemia

Measured: growth

O=[N+]([O-])c1ccccc1CN1CCCCC1
inactive: [1] 107% | [2] 113% | [3] 87.8% | [4] 106% | [5] 110% | [6] 91.6% | [7] 105% | [8] 103% | [9] 96.6% | [10] 117% | [11] 100% | [12] 86.8% | [13] 105% | [14] 89.4% | [15] 121% | [16] 113% | [17] 108% | [18] 99.5% | [19] 85.4% | [20] 115%

C[C@@H](C[C@H](CC1CC1)c1ccccc1)c1ccc2ccccc2c1
inactive: [1] 107% | [2] 105% | [3] 85% | [4] 101% | [5] 101% | [6] 98.9% | [7] 99.9% | [8] 103% | [9] 98.4% | [10] 107% | [11] 109% | [12] 101% | [13] 103% | [14] 90.1% | [15] 105% | [16] 106% | [17] 92.9% | [18] 100% | [19] 96.4% | [20] 105%

CCCCNCCC(O)c1cc2ccc(C(F)(F)F)cc2c2cc(C(F)(F)F)ccc12 (stereo not given)
active: [1] -65.2% | [2] -84.8% | [3] -90.5% | [4] -76.6% | [5] -93.7% | [6] -85.2% | [7] -87.6% | [8] -84.3% | [9] -71.2% | [10] -87.7% | [11] -70.1% | [12] -54% | [13] -75.2% | [14] -88.8% | [15] -91.8% | [16] -82.8% | [17] -74.7% | [18] -6.76% | [19] -45.5% | [20] -58.8%

O=c1[nH]c2ccccc2n2cc3cccnc3c12
inactive: [1] 70.2% | [2] 42.3% | [3] 86.2% | [4] 71% | [5] 76.6% | [6] 84.7% | [7] 73.2% | [8] 53% | [9] 65.6% | [10] 107% | [11] 105% | [12] 86.4% | [13] 51.2% | [14] 67.8% | [15] 83.7% | [16] 49.1% | [17] 68.1% | [18] 51.2% | [19] 74.5% | [20] 48.4%

C/C(CC(=O)NNc1ccc([N+](=O)[O-])cc1)=N\Nc1ccc([N+](=O)[O-])cc1
inactive: [1] 49.6% | [2] 71.4% | [3] 97.3% | [4] 104% | [5] 78.5% | [6] 54.7% | [7] 59.4% | [9] 70.3% | [10] 114% | [11] 111% | [12] 54.1% | [13] 68.9% | [14] 40% | [15] 93.4% | [16] 47.5% | [17] 31.3% | [18] 81% | [19] 48.6% | [20] 29.2%
active: [8] 9.12%

COc1ccc2nc(NC(=O)/C(=C/c3cc(OC)c(OC)c(OC)c3)c3ccc(OC)c(OC)c3)sc2c1
inactive: [1] 100% | [2] 88.4% | [3] 94.3% | [4] 102% | [5] 94.6% | [6] 86.8% | [7] 93% | [8] 90.5% | [9] 90.4% | [10] 105% | [11] 95.6% | [12] 77.8% | [13] 99.9% | [14] 67.4% | [15] 98.5% | [16] 94.9% | [17] 75.9% | [18] 95.7% | [19] 98.6% | [20] 83.7%

O=C(O)c1ccccc1N=Cc1ccccc1
inactive: [1] 111% | [2] 108% | [3] 119% | [4] 112% | [5] 106% | [6] 87.6% | [7] 116% | [8] 119% | [9] 92.6% | [10] 129% | [11] 108% | [12] 101% | [13] 110% | [14] 97.5% | [15] 103% | [16] 105% | [17] 96.3% | [18] 117% | [19] 88.5% | [20] 94.6%

CC(C)OC(=O)c1ccc([N+](=O)[O-])cc1
inactive: [1] 107% | [2] 102% | [3] 111% | [4] 109% | [5] 106% | [6] 102% | [7] 106% | [8] 100% | [9] 98% | [10] 110% | [11] 122% | [12] 96% | [13] 97.7% | [14] 104% | [15] 113% | [16] 114% | [17] 103% | [18] 79.2% | [19] 103% | [20] 113%

c1ccc(C(Nc2ccccn2)(c2ccccc2)c2ccccc2)cc1
inactive: [1] 74.1% | [2] 69.9% | [3] 74.8% | [4] 77.5% | [5] 84.3% | [6] 39.1% | [7] 70.3% | [8] 59.3% | [9] 100% | [10] 98.5% | [11] 74.5% | [12] 38.1% | [13] 75.9% | [14] 35.4% | [15] 85.5% | [16] 69.3% | [17] 63.3% | [18] 72% | [19] 81.2% | [20] 66.3%

C#CC[C@@H]1C[C@]2(C)[C@H]3CC[C@@H]4[C@H]5C(C(=C)C)CC[C@]5(C(=O)NCCCCCCCCN)CC[C@@]4(C)[C@]3(C)CC[C@H]2C(C)(C)[C@H]1OC(C)=O (stereo not given in full)
inactive: [1] 67.5% | [2] 30.5% | [3] 80.3% | [4] 92.1% | [5] 71.1% | [6] 55.3% | [7] 98% | [8] 108% | [9] 55% | [10] 113% | [11] 112% | [12] 103% | [13] 96.3% | [14] 75.5% | [15] 96.5% | [16] 111% | [17] 69.9% | [18] 95.6%
active: [19] -8.23% | [20] 5.47%

CCNC(=S)N(Cc1ccccc1)Cc1ccccc1
inactive: [1] 111% | [2] 98.8% | [3] 103% | [4] 123% | [5] 96.4% | [6] 95.3% | [7] 101% | [8] 91.7% | [9] 112% | [10] 110% | [11] 98.6% | [12] 93.1% | [13] 103% | [14] 74.6% | [15] 106% | [16] 96.3% | [17] 93.5% | [18] 116% | [19] 132% | [20] 82.4%

COCCCNCC(=O)Nc1c(C)cccc1C
inactive: [1] 108% | [2] 112% | [3] 115% | [4] 110% | [5] 104% | [6] 102% | [7] 106% | [8] 110% | [9] 101% | [10] 122% | [11] 112% | [12] 104% | [13] 104% | [14] 88.4% | [15] 113% | [16] 102% | [17] 105% | [18] 110% | [19] 98.6% | [20] 103%

CCCCC(CCc1ccccn1)C(=O)c1ccccc1 (stereo not given)
inactive: [1] 107% | [2] 109% | [3] 89.8% | [4] 110% | [5] 114% | [6] 98.2% | [7] 103% | [8] 107% | [9] 96.5% | [10] 108% | [11] 116% | [12] 102% | [13] 122% | [14] 79.7% | [15] 127% | [16] 116% | [17] 99.5% | [18] 105% | [19] 98.3% | [20] 112%

COc1ccc(CCN2COc3c([C@@H](C)CCC=C(C)C)ccc(C)c3C2)cc1OC
active: [2] 8.29%
inactive: [1] 29.5% | [3] 62.8% | [4] 83.3% | [5] 49.8% | [6] 47.6% | [7] 18.2% | [8] 65.5% | [9] 64.3% | [10] 69.4% | [11] 89.4% | [12] 63.2% | [13] 52.8% | [14] 41.4% | [15] 76.9% | [16] 70% | [17] 68.7% | [18] 66.2% | [19] 62.6% | [20] 48.3%

CN1CCN(Cc2ccc(NC(=O)c3cncc(C#Cc4ncc5cnccn45)c3)cc2C(F)(F)F)CC1
active: [11] -12.9%
inactive: [1] 56.7% | [2] 27.4% | [3] 38.1% | [4] 94.5% | [5] 64.2% | [6] 54.9% | [7] 55.3% | [8] 57.3% | [9] 26.5% | [10] 38.1% | [12] 77.2% | [13] 54.5% | [14] 18.3% | [15] 81.4% | [16] 30.7% | [17] 31.5% | [18] 65.2% | [19] 41.9% | [20] 43.5%
